Compound activity deposited in PubChem by National Center for Advancing Translational Sciences (NCATS).
ATXN viability – cell viability loss in ATXN counter-screen | S2 cells (HEK-293 line with an ATXN2-luciferase reporter) viability, CellTiter-Fluor protease fluorescence, 24 h | 400,000 compounds, 0.49% hits | Potency, µM (highest dose often 56.7 µM), hits mostly cytotoxic; also: nearly all actives have a fitted effect of over 40% in size
TGFb SMAD3 inh – blocks TGF-b signaling; AID 588855; Potency, µM (titrated, usually from 46.1 µM), for the others: at the top dose activity, negative = inhibition, actives largely listed as inhibitors; HepG2 CAGA-GFP TGF-b/SMAD3 reporter, GFP fluorescence, 18 h; TGF-beta stimulated, 500 pg/mL final; 410,000 compounds, 1.2% hits; also: % is scaled to controls: 0 for no effect and ±100 for the full control effect; nearly all actives have a fitted effect of over 65% in size
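HEPG2 CAGA-GFP, 1000 cells/well; 2 h settle, 37 C; cpd via pin tool; TGF-b 500 pg/mL final; 18 h, 37 C; GFP imaging ex488/em500-530; %Activity normalised to -TGF-b and +DMSO controls; CRC fit, curve class.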
RORg inh – ROR gamma (mouse) transcription inhibition. P51450. Drosophila S2 Gal4-RORgamma UAS-luciferase reporter, 20 h. Potency, µM (titrated, usually from 53.6 µM), for inactives: at the top dose activity change, negative = inhibition, hits mostly inhibitors. AID 2551. 310,000 compounds, 5.4% hits; also: % is scaled to controls: 0 for no effect and ±100 for the full control effect; nearly all actives have a fitted effect of over 60% in size
Target sequence (P51450 whole entry, looked up, the tested form may be a part): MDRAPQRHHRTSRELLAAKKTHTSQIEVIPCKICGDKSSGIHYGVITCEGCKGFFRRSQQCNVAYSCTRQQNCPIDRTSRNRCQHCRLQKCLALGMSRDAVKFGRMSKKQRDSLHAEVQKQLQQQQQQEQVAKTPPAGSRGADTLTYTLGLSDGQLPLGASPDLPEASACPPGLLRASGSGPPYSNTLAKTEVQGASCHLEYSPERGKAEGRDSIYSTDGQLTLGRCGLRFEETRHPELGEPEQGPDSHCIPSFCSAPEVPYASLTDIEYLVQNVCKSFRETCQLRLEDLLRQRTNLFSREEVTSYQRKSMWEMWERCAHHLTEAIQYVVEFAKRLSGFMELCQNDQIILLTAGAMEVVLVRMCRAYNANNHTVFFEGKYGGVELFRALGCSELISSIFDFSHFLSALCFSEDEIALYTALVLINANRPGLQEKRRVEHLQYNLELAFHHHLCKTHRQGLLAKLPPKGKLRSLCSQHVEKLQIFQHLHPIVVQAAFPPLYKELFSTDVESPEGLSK
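Drosophila Schneider cells stably carrying a metallothionein-driven Gal4 DBD–ROR gamma fusion and a UAS-Photinus luciferase reporter were exposed to compound for 1 hr, then induced with copper sulfate (700 uM final) for 20 hr at ambient temperature before luminescence reading.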
Gal4-VP16 FLuc – Gal4-VP16 reporter inhibition counter-screen | Drosophila S2 Gal4-VP16 UAS-luciferase, luminescence, 20 h | 310,000 compounds, 3.5% hits | AID 2546 | Potency, µM (titrated, usually from 53.6 µM), without a hit: top-dose activity, negative = inhibition, actives largely listed as inhibitors;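 also: Gal4-VP16 expression switched on by copper sulfate through the metallothionein promoter; % is scaled to controls: 0 for no effect and ±100 for the full control effect; nearly all actives have a fitted effect of over 50% in size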
ATXN2 expr inh – reduces ATXN2 reporter expression in HEK-293 cells; HEK-293 ATXN2-luciferase reporter, luminescence, 24 h; Potency, µM (series often up to 57 µM), for the others: at the highest dose activity change, negative = inhibition, most hits filed as inhibitors; 360,000 compounds, 0.72% hits; also: % is scaled to controls: 0 for no effect and ±100 for the full control effect; nearly all actives have a fitted effect of over 55% in size
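ATXN2-luciferase reporter cells (luciferase flanked by upstream and downstream ATXN2 gene portions) were treated 24 h at 37 °C with compounds at up to 57 uM. SteadyGlo luminescence gave expression; GF-AFC fluorescence gave viability.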
HepG2 viability – kills HepG2 cells in TGF-b inhibitor counter-screen | HepG2 CAGA-GFP viability, ATP luminescence, 18 h | Potency, µM (series often up to 46.1 µM), for the others: at the highest dose activity change, negative = cytotoxicity, most hits filed as cytotoxic | 410,000 compounds, 0.76% hits | AID 588856
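CellTiter-Glo luminescence gave cytotoxicity after 18 hours at 37 degrees C. The cells were HepG2 CAGA-GFP in 1% FBS DMEM, stimulated with 500 pg/mL TGF-beta after compound addition. %Activity was normalised to no-cell wells (complete cell-killing) and DMSO (no toxicity), and curves were fitted and classified.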
Starred values were filed as active, the others as inactive; i = inactive; u = inconclusive; x = no result given; [ ] = dose if it differs, or a comment. Only some compounds are listed: those with a hit (about 6.1% of all), similar ones and a draw of the others. Calls follow the shape of the dose curve; as a rule, active = well fitted curve in the direction sought with a large enough effect; inconclusive = small, poorly fitted or top-dose-only effect, or another doubt; inactive = no such curve, though single readings can be large; an effect the other way counts as inactive or inconclusive. Potency is read from the fitted curve at half-maximal effect.

SMILES	ATXN viability	TGFb SMAD3 inh	RORg inh	Gal4-VP16 FLuc	ATXN2 expr inh	HepG2 viability
Cc1cccc(NC(=S)NCc2ccncc2)c1C	i	12.5%	-13.5%	1.7%	-0.2%	-27.9%
CCn1c(CN2CCN(c3ccc(Cl)cc3)CC2)nc2ccccc21	x	u	10µM*	8.91µM*	x	-26.2%
CCC(C)N(NC(C)=O)c1nc(Cl)nc(NC(C)C)n1 (centres undefined)	i	u	11.2µM*	u	3.7%	8.9%
COc1ccc(/C=N/NC(=O)CSCC(=O)Nc2ccccc2)cc1	i	-16.9%	6.2%	-16.0%	6.4%	-1.9%
CC(C)c1ccc(NC(=S)NNC(=O)c2cccnc2)cc1	i	-1.4%	u	u	-16.7%	-13.7%
CCOC(=O)c1cnc2c(ccc3ccccc32)c1NCCCN(C)C	i	u	11.0%	-2.8%	-3.4%	-38.3%
CC(C)(C)C(=O)Nc1cccc(-c2nc3ccccc3c(=O)o2)c1	i	-12.2%	14.1µM*	u	7.9%	-1.2%
Cc1ccc2nc(N(CCCN(C)C)C(=O)c3ccc(S(=O)(=O)N4CCc5ccccc5C4)cc3)sc2c1	u	u	10µM*	12.6µM*	u	-105.4%
CC(NC(=S)Nc1ccc(F)cc1)c1ccccc1 (centres undefined)	i	2.9%	7.08µM*	7.94µM*	-12.7%	-2.3%
Cc1cccc(OCc2nc(-c3ccccn3)n[nH]2)c1	i	u	1.58µM*	2.82µM*	-5.0%	-48.2%
COc1ccccc1NC(=S)NC1CCC(CC2CCC(NC(=S)Nc3ccccc3OC)CC2)CC1 (centres undefined)	i	-7.4%	3.55µM*	3.16µM*	-0.8%	-9.0%
O=C(O)c1ccc(-c2sc(Nc3ccccc3)n[n+]2-c2ccc(F)cc2)cc1	i	-29.0%	-9.4%	3.6%	9.4%	-2.8%
Cc1ccc(C(=O)N/N=C\c2ccc[nH]2)cn1	i	-3.6%	u	-1.2%	3.1%	-5.2%
CCOCCCn1c(=S)[nH]c2cc3c(cc2c1=O)OCO3	i	0.0%	2.51µM*	2.51µM*	14.8%	-29.5%
Cc1noc(C)c1C(=O)Nc1nc2ccc(S(C)(=O)=O)cc2s1	u	-2.0%	-31.7%	11.2µM*	9.4%	-36.9%
Cc1ccccc1C(=O)NC(C(=O)Nc1nc2c(s1)CCCC2)C(C)C (centres undefined)	i	-24.7%	u	20µM*	1.6%	-21.3%
CC1CC(C)CN(CCCn2c(=S)[nH]c3ccccc3c2=O)C1 (centres undefined)	i	5.6%	u	u	-13.7%	-16.0%
CC(C)(C)C1CCC(=NNC(=S)NCc2ccccc2)CC1 (centres undefined)	i	-3.9%	10µM*	u	-26.0%	5.6%
Cc1nnsc1S(=O)c1ccc(Cl)cc1 (centres undefined)	i	-5.7%	-22.5%	3.3%	x	3.4%
COc1ccccc1NC(=O)c1ccccc1NC(=O)c1ccccn1	i	5.7%	x	x	-8.2%	2.5%
Cc1ccc(-c2sc(C(=O)NN)c(C)c2C#N)cc1	u	5.4%	4.47µM*	7.08µM*	-33.6%	-3.4%
CN(C)c1nc(=NCc2ccco2)ss1	0.1µM*	0.316µM*	u	u	x	-74.4%
CCOC(=O)CCN1C(=O)[C@H]2[C@H]3[C@H](O)[C@H](O)C/C(=N/NC(=O)OCC)[C@@H]3CC[C@@H]2C1=O	x	x	6.2%[10 µM]	5.0%[10 µM]	x	x
Cc1ccc(Cl)cc1NS(=O)(=O)c1ccc2oc(=O)c3ncn(C)c3c2c1	x	15.8µM*	x	x	x	10µM*
CCOc1ccc(/C=C/c2ccnc3ccccc23)cc1OCC	x	u	x	x	x	-61.7%
SMILES	ATXN viability	TGFb SMAD3 inh	RORg inh	Gal4-VP16 FLuc	ATXN2 expr inh	HepG2 viability
O=C(CC1S/C(=N/N=C2CCCCCC2)NC1=O)Nc1ccccc1F (centres undefined)	i	-8.5%	x	x	-9.7%	3.4%
CCc1ccc(OCc2ccc(C(=O)O)o2)cc1	i	0.0%	7.08µM*	u	2.4%	8.2%
CC(=O)N[C@H]1[C@H](O[C@@H]2c3ccc(c(Cl)c3)Oc3cc4cc(c3O[C@@H]3O[C@H](CO)[C@@H](O)[C@H](O)C3C)Oc3ccc(cc3Cl)C[C@H]3NC(=O)[C@@H](N)c5ccc(O)c(c5)Oc5cc(O)cc(c5)[C@H](NC3=O)C(=O)N[C@H]4C(=O)N[C@H]3C(=O)N[C@@H]2C(=O)N[C@@H](C(=O)O)c2cc(O)cc(O[C@H]4O[C@H](CO)[C@@H](O)C(O)[C@@H]4O)c2-c2cc3ccc2O)O[C@H](CO)[C@@H](O)[C@@H]1O (some centres undefined)	x	x	2.4%[16.9 µM]	6.4%[17 µM]	x	x
Cc1nc2ccc(Cl)cc2c(-c2ccccc2)c1C(=O)N(C)C	i	-4.6%	1.5%	2.8%	3.2%	-1.8%
O=C(Cn1ncc2c(=O)oc3ccccc3c21)Nc1cc(F)ccc1F	i	-32.2%	x	x	9.0%	-3.6%
Cc1ccc(NC(=O)c2nc[nH]c2C(=O)N2CCN(C(=O)OC(C)(C)C)CC2)cc1	i	4.5%	x	x	-5.1%	-1.9%
CCn1cc(C(=O)O)c(=O)c2cnc(N3CCN(C(=S)NC(=O)c4ccc(OC)cc4)CC3)nc21	i	1.0%	-12.5%	-6.9%	9.9%	-27.8%
Nc1nc(C(=O)N2CCOCC2)nn1S(=O)(=O)c1ccc(Cl)cc1	i	-6.9%	-22.7%	1.0%	2.0%	-23.4%
COc1cccc(/C=N/NC(=O)CSCC(=O)Nc2ccccc2)c1O	i	8.5%	0.501µM*	1.58µM*	28.2µM*	-17.5%
S=C(NCCc1ccccc1)Nc1ccc(Cl)cc1Cl	i	u	3.98µM*	15.8µM*	4.9%	-31.9%
COc1ccc(O)c(/C=N\NC(=O)CCn2nnc3ccccc32)c1	u	u	8.91µM*	2.82µM*	u	1.3%
Cc1ccc(NC(=O)c2ccc([N+](=O)[O-])o2)cc1C	u	u	7.94µM*	-21.9%	-10.8%	-38.8%
CCOC(=O)c1ccc(NC(=O)c2ccc(CN3C(=O)CCn4nc(C)cc43)cc2)cc1	i	2.5%	x	x	-4.7%	6.1%
O=C(Cn1cc(S(=O)(=O)Cc2cccc(Cl)c2)c2ccccc21)NCCc1ccccc1	x	-8.1%	x	x	x	1.4%
Cc1cc(-c2ccnc(-n3ncc(C(=O)N4CCCCC4c4cccnc4)c3C3CC3)n2)c(C)s1 (centres undefined)	i	x	x	x	x	x
O=C1C(C2=NC(C(=O)O)C3C(=O)N(c4ccccc4)C(=O)C23)=C(O)c2ccccc21 (centres undefined)	i	0.0%	11.2µM*	12.6µM*	-5.6%	4.2%
Cc1ccc(/C=C/C(=O)N2CCc3ccccc3C2)cc1	i	-16.6%	17.8µM*	u	42.8%	-19.3%
O=C(COC(=O)c1cccc2c1C(=O)c1ccccc1C2=O)NC1CCCCC1	i	u	u	-10.8%	-26.7%	-8.5%
